Where “and” joins values, the source holds several entries; their conditions need not be identical. Identical values can stand only once. Calls of active or inactive are those of the source.
Assays:
[1] = test system: PRMT1 (protein arginine N-methyltransferase 1); experiment: small molecules binding arginine methyltransferase PRMT1 – biochemical, small-molecule microarray, 635 nm fluorescence, primary screen (AID 1088); settings: higher = more signal;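 note: binding of Prmt1 protein to compounds spotted on small-molecule microarray slides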
[2] = growth effects on S. cerevisiae YJM789 – YJM789 clinical isolate, OD600, 24 h, basal, primary screen (AID 1089); settings: higher = more signal, called active from +8 up or from −8 down;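 note: growth of clinical yeast isolate S. cerevisiae YJM 789 seeded 1000 cells per well; test concentration not given here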
[3] = S. pombe growth modifiers, basal conditions – strain 972, OD600, 24 h, no modulator, primary screen (AID 1090);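 note: basal condition with compound alone and no growth modifier present; test concentration not given here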; settings: S. pombe 972 growth, higher = more signal, called active from +8 up or from −8 down
[4] = budding yeast growth modifiers under rapamycin – strain BY4716, OD600, 96 h, primary screen (AID 1091); note: test concentration not given here; settings: S. cerevisiae BY4716 + rapamycin, higher = more signal, called active from +8 up or from −8 down
[5] = biological target: Torsin-1A-interacting protein 2 (Homo sapiens) (UniProt Q8NFQ8); experiment: small molecules binding lysate-expressed LULL1 – cell lysate, human LULL1 lysate, 635/667 nm fluorescence, primary screen (AID 1092); settings: small-molecule microarray, hLULL1 lysate binding, 635 nm fluorescence; higher = more signal;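 note: probe is lysate of COS7 cells overexpressing human LULL1; score merges per-feature 667 nm fluorescence with signal-to-noise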
Sequence of Torsin-1A-interacting protein 2 (Homo sapiens) (Q8NFQ8 whole entry, looked up): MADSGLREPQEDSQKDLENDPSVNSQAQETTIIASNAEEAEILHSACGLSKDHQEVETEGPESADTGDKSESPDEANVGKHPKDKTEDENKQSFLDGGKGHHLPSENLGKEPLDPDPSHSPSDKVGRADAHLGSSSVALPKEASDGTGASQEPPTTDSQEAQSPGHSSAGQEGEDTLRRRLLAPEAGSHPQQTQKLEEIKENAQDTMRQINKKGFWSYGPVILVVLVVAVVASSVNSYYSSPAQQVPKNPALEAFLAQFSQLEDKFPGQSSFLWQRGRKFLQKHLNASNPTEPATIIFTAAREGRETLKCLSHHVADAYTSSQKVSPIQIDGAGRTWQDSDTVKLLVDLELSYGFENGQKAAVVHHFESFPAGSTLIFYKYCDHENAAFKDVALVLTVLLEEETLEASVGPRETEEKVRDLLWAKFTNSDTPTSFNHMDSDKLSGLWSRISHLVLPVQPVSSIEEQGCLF

[6] = optical density change of DRC41 E. coli – strain DRC41, OD650, 24 h, E. coli filamentation project, primary screen (AID 1093);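 note: MC1000 strain lacking acrAB efflux and sulA so SOS filamentation is blocked; test concentration not given here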; settings: E. coli DRC41 growth, higher = more signal, called active from +8 up or from −8 down
[7] = probe aLefty2 binding to arrayed compounds – biochemical, biotinylated probe, 635/667 nm fluorescence, primary screen (AID 1094); settings: small-molecule microarray, higher = more signal;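 note: score merges spot fluorescence near 667 nm with spot signal-to-noise ratio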
[8] = test system: Noggin (protein binding on small-molecule microarray); experiment: small molecules binding Noggin protein – biochemical, 635/667 nm fluorescence, primary screen (AID 1095); settings: 635 nm fluorescence, higher = more signal;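 note: score merges 667 nm feature fluorescence with signal to noise over triplicate slides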
[9] = biological target: Neurogenic locus notch homolog protein 3 (Homo sapiens) (UniProt Q9UM47); experiment: small molecules binding NOTCH3 protein – biochemical, 635/667 nm fluorescence, primary screen (AID 1096); settings: small-molecule microarray, 635 nm fluorescence, higher = more signal
Sequence of Neurogenic locus notch homolog protein 3 (Homo sapiens) (Q9UM47 whole entry, looked up): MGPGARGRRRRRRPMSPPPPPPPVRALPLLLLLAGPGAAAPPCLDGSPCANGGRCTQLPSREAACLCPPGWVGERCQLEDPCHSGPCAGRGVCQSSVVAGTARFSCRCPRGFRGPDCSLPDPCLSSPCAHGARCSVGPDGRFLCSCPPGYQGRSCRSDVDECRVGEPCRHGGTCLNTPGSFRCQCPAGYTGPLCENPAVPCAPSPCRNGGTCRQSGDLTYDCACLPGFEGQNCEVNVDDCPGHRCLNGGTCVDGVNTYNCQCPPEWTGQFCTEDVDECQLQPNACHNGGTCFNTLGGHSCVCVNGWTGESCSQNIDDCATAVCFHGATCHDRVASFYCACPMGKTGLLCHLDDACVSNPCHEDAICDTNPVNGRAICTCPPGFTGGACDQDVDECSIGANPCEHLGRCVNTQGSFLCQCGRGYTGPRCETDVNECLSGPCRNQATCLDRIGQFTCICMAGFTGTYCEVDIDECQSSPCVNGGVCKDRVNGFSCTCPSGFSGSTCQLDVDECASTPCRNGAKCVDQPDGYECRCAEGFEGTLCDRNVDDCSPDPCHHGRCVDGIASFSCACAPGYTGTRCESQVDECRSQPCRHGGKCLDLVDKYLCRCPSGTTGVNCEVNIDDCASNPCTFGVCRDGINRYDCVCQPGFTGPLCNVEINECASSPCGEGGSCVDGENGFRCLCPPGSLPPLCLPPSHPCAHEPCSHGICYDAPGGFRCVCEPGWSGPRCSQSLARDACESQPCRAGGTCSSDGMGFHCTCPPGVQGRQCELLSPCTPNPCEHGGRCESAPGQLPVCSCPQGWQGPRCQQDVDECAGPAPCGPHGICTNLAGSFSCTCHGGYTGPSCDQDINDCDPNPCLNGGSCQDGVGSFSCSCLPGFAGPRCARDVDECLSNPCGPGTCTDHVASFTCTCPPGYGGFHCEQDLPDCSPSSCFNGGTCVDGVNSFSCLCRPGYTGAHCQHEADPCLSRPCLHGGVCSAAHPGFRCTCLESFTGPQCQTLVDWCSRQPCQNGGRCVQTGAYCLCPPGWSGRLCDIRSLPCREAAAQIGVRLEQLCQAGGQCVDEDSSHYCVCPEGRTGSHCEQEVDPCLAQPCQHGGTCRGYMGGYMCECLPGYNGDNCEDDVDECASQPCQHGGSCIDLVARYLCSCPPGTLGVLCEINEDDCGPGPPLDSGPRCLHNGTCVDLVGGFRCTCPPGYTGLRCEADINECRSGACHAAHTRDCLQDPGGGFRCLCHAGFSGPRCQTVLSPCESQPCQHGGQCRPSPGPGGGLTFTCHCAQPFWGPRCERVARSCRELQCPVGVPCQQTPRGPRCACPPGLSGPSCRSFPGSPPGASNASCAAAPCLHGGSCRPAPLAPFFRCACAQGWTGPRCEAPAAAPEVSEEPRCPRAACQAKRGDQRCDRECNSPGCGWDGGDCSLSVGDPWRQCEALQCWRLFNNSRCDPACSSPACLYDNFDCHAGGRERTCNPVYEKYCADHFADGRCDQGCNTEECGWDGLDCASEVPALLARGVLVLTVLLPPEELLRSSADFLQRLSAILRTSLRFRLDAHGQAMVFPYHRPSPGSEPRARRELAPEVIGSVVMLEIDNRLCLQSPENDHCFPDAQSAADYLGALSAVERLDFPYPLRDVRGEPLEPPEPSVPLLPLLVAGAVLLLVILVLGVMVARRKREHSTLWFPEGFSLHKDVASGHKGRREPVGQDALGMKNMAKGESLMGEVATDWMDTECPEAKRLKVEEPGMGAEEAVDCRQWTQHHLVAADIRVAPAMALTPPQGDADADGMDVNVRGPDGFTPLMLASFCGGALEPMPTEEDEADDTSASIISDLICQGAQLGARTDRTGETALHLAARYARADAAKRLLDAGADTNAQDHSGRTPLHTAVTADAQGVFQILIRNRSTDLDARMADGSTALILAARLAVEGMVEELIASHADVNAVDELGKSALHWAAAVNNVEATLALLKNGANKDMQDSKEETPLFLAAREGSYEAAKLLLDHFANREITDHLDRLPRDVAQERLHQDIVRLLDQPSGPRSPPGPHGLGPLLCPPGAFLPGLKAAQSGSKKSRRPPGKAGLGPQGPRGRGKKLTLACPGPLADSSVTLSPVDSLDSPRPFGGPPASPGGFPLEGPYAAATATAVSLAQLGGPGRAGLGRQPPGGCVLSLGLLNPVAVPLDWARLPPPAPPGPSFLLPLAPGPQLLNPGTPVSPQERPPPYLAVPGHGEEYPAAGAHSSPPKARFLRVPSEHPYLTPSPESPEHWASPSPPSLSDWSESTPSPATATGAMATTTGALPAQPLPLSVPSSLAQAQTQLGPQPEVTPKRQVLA

[10] = probe aEGFR binding to arrayed compounds – biochemical, biotinylated probe, 635/667 nm fluorescence, primary screen (AID 1097); settings: small-molecule microarray, higher = more signal;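 note: probe is a biotinylated anti-EGFR antibody binding compounds printed on slides; score combines fluorescence near 667 nm and signal to noise of each spot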
[11] = test system: Plasmodium falciparum Sir2 (PF13_0152, Sir2A); experiment: Plasmodium falciparum Sir2A binding compounds – biochemical, small-molecule microarray, 635 nm fluorescence, primary screen (AID 1098); settings: fluorescence 635 nm, higher = more signal;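 note: score merges spot fluorescence intensity with its signal-to-noise ratio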
[12] = probe aDKK1 binding to arrayed compounds – biochemical, biotinylated probe, 635/667 nm fluorescence, primary screen (AID 1099); settings: small-molecule microarray, higher = more signal;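 note: score merges 667nm spot fluorescence with signal to noise across triplicate slides; reference of the scale not given here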
[13] = probe aCHRDL2 binding to arrayed compounds – biochemical, biotinylated probe, 635/667 nm fluorescence, primary screen (AID 1100); settings: small-molecule microarray, higher = more signal
[14] = change in splice reporter luminescence, either direction, cell-based, HEK293, spliceosome inhibition project, primary screen (AID 1101); settings: HEK293 splicing luciferase reporter, 24 h, higher = more signal, called active from +8 up or from −8 down;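 note: HEK293 cells carrying a splicing-competent luciferase reporter gene; test concentration not given here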
[15] = biological target: Fibroblast growth factor 10 (Homo sapiens) (UniProt O15520); experiment: compounds binding fibroblast growth factor 10 – biochemical, small-molecule microarray, 635 nm fluorescence, primary screen (AID 1102); settings: FGF10 binding, fluorescence 635 nm, higher = more signal
Sequence of Fibroblast growth factor 10 (Homo sapiens) (O15520 whole entry, looked up): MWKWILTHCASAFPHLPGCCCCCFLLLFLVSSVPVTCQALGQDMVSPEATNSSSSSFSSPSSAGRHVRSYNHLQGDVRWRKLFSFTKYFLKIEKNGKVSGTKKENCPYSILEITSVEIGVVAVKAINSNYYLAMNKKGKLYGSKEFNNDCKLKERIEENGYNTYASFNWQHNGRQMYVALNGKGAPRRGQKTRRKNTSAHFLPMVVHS

[16] = test system: glycogen synthase kinase-3 (GSK3A per assay name; protocol says GSK3B); experiment: compounds binding glycogen synthase kinase-3 – biochemical, small-molecule microarray, 635 nm fluorescence, GSK3A, primary screen (AID 1103); settings: fluorescence 635 nm, higher = more signal; note: the record names both GSK3A and GSK3B
[17] = biological target: Epidermal growth factor receptor (Homo sapiens) (UniProt P00533); experiment: compounds binding epidermal growth factor receptor – biochemical, small-molecule microarray, 635 nm fluorescence, primary screen (AID 1104); settings: EGFR binding, higher = more signal;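 note: score merges 667 nm emission intensity with spot signal to noise over triplicate slides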
Sequence of Epidermal growth factor receptor (Homo sapiens) (P00533 whole entry, looked up): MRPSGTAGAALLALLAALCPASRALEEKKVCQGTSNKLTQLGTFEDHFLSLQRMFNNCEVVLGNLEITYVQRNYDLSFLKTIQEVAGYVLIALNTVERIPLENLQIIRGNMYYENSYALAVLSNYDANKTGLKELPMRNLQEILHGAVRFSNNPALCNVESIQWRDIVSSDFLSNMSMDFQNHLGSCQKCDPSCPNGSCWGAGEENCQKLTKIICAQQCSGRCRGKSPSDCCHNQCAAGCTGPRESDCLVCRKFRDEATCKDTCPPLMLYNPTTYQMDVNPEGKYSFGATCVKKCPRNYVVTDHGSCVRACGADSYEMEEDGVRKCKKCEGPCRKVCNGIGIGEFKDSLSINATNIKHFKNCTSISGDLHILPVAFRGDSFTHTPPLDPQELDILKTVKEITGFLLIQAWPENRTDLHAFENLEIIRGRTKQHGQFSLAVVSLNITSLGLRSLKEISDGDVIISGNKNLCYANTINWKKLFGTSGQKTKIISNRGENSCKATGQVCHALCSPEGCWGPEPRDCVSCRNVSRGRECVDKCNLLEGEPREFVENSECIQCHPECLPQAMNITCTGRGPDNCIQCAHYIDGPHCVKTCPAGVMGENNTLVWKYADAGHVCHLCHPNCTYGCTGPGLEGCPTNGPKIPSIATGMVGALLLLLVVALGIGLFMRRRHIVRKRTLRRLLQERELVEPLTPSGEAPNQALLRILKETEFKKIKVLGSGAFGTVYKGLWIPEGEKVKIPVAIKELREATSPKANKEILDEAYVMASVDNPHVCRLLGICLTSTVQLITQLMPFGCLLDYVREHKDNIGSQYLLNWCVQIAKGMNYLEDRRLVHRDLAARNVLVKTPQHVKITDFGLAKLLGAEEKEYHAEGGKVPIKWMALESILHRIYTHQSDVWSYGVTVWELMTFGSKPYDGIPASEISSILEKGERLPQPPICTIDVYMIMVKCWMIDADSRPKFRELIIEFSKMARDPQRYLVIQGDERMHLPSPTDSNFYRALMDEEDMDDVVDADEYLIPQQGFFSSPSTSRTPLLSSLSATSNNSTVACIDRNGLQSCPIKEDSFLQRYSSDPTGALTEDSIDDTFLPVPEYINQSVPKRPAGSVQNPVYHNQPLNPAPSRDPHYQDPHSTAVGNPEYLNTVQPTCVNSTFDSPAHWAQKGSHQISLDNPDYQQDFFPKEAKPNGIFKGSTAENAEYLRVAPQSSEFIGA

[18] = biological target: Follistatin-related protein 3 (Homo sapiens) (UniProt O95633); experiment: compounds binding follistatin-related protein 3 – biochemical, small-molecule microarray, 635 nm fluorescence, primary screen (AID 1105); settings: FSTL3 binding, higher = more signal;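 note: score merges emission near 667 nm and signal to noise per printed spot across three slides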
Sequence of Follistatin-related protein 3 (Homo sapiens) (O95633 whole entry, looked up): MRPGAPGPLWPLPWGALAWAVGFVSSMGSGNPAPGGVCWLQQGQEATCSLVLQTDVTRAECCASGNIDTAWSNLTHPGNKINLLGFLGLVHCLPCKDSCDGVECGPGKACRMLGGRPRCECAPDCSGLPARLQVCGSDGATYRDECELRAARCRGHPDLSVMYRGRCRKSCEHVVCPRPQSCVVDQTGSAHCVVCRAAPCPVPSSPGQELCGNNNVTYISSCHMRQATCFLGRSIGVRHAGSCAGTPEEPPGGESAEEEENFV

[19] = biological target: Dickkopf-related protein 1 (Homo sapiens) (UniProt O94907); experiment: small molecules binding DKK1 protein – biochemical, small-molecule microarray, 635 nm fluorescence scan, primary screen (AID 1106); settings: higher = more signal;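 note: score merges emission near 667 nm with signal to noise over three replicate slides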
Sequence of Dickkopf-related protein 1 (Homo sapiens) (O94907 whole entry, looked up): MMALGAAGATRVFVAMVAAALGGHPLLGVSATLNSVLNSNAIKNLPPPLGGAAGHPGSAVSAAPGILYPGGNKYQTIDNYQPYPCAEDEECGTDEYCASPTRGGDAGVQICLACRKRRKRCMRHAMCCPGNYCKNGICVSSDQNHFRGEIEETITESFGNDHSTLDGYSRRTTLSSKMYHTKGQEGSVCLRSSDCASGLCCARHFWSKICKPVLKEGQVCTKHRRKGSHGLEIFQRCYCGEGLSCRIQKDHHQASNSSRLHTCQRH

[20] = test system: Inhibin beta A chain (activin A); experiment: small molecules binding activin A – biochemical, small-molecule microarray, 635 nm fluorescence scan, primary screen (AID 1107); settings: INHBA, higher = more signal;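 note: mouse activin A protein probed at 4.33 µg/mL on printed slides; score merges bound-protein fluorescence near 667 nm with spot signal-to-noise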

Structure (SMILES) | composite z-score [1] | z-score [2] | z-score [3] | z-score [4] | composite z-score [5] | z-score [6] | composite z-score [7] | composite z-score [8] | composite z-score [9] | composite z-score [10] | composite z-score [11] | composite z-score [12] | composite z-score [13] | z-score [14] | composite z-score [15] | composite z-score [16] | composite z-score [17] | composite z-score [18] | composite z-score [19] | composite z-score [20]
COC(=O)C1=C(C)N(Cc2ccccc2)C2=C(C(C)=O)[C@H](c3ccccc3)[C@@](O)(C(=O)OC)C(=O)N2[C@@H]1c1ccccc1 | 1.09 and -0.374 | 0.0482 (inactive) and -3.34 (inactive) | -4.6 (inactive) and -4.09 (inactive) | -0.873 (inactive) and -2.14 (inactive) | 0.72 and -0.756 | -0.0134 (inactive) and -0.274 (inactive) | -0.0873 and -0.254 | 0.409 and 0.203 | 1.13 and -0.352 | 0.0729 and -0.118 | 0.765 and -0.399 | 0.156 and -0.547 | -0.535 and -0.652 | -0.694 (inactive) and -2.98 (inactive) | 0.686 and 0.158 | 0.845 and -0.533 | 0.365 and 0.197 | 0.796 and 0.145 | 0.591 and -0.0346 | 0.174 and 1.21
C=C[C@H](OC)[C@@H](O)c1ccc(O)c(F)c1 | -1.12 and -0.749 | -0.603 (inactive) and 0.106 (inactive) | -0.0898 (inactive) and -0.311 (inactive) | -1.17 (inactive) and -0.327 (inactive) | -0.93 and -0.808 | -0.853 (inactive) and 0.238 (inactive) | -0.0992 and -0.215 | -2.38 and -1.6 | -1.42 and -1.23 | -0.435 and -0.387 | 1.2 and -1.38 | -0.48 and -0.349 | 0.7 and 0.65 | -0.257 (inactive) and 0.0293 (inactive) | -1.35 and -1.61 | -2.09 and -1.69 | -2.36 and -1.75 | -1.89 and -1.94 | -2 and -1.4 | -1.87 and -1.2
CO[C@@H]1COC(=O)CC=C[C@H](C)COC(=O)[C@H](C)NC(=O)CC=C[C@H]1C | 1.38 | 1.19 (inactive) | 1.04 (inactive) | 1.25 (inactive) | -0.654 | 0.18 (inactive) | -0.235 | 1.68 | 0.438 | -0.157 | 0.237 | -0.525 | -0.774 | -0.401 (inactive) | 0.754 | 0.736 | 0.715 | 0.829 | 0.951 | 0.249
C=C[C@H](C)[C@@H](O)c1ccc(OCCO)cc1 | -0.269 and 0.62 | -0.766 (inactive) and 0.227 (inactive) | -0.467 (inactive) and -0.537 (inactive) | -0.647 (inactive) and 0.024 (inactive) | -0.982 and 0.448 | 0.158 (inactive) and -0.18 (inactive) | -0.184 and -0.0816 | -0.565 and -0.187 | -0.956 and -0.773 | -0.403 and -0.216 | 1.19 and -0.0088 | 0.892 and -0.0695 | 0.689 and 0.639 | -0.636 (inactive) and -0.215 (inactive) | -1.09 and -0.675 | -0.914 and -0.622 | -1.51 and -0.966 | -1.35 and -0.796 | -1.05 and -0.262 | -1.03 and -0.831
C=CCN(C(=O)C1N(c2ccc(CCO)cc2)C(=O)C2C(C(=O)O)C3C=CC21O3)c1ccc(OC)cc1 (stereo not given) | -0.133 and -0.497 | 0.156 (inactive) and -0.236 (inactive) | 0.332 (inactive) and -0.577 (inactive) | 0.131 (inactive) and -1.62 (inactive) | 0.0657 and -1.42 | 0.683 (inactive) and 2.67 (inactive) | -0.0641 and 0.0524 | -1.24 and -0.818 | 0.0568 and -1.8 | -0.302 and -0.367 | 1.07 and -0.0141 | -0.0654 and -0.638 | 0.581 and 0.683 | 0.119 (inactive) and -0.374 (inactive) | -0.0665 and -1.53 | -0.313 and -1.1 | -1.33 and -1.47 | -1.01 and -0.528 | -1.35 and -0.641 | -2.09 and -3.41
C=CCN(C(=O)C1N(CCOCCO)C(=O)C2C(C(=O)O)C3C=CC21O3)c1ccc(OC)cc1 (stereo not given) | -0.968 and -2.33 | -0.248 (inactive) and -0.0945 (inactive) | -0.188 (inactive) and -0.571 (inactive) | -0.348 (inactive) and -0.662 (inactive) | -0.408 and 1.86 | 0.612 (inactive) and 1.52 (inactive) | -0.158 and 0.0873 | -1.79 and -3.14 | -0.59 and -0.715 | -0.348 and -0.276 | -0.703 and 0.492 | 0.0448 and 0.214 | 0.787 and 1.07 | 0.503 (inactive) and 0.116 (inactive) | -1.53 and -1.43 | -0.805 and -0.855 | -1.33 and -3.15 | -2.58 and -2.06 | -1.83 and -2.76 | -3.52 and -4.08
